YB-1 expression = YB-1 expression inhibition. 0.37% of 30,000 active. delta delta Cp (YB-1 minus CDIP) (no concentration beside the values). U2OS, qRT-PCR YB-1 vs CDIP delta delta Cp, 16 h; hits give high values; zero = DMSO, each unit about twofold;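 active = delta delta Cp rounded down to an integer at or above 3, about 3 SD of DMSO wells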;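 note: higher means less YB-1 transcript or more CDIP transcript relative to DMSO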
ROS inducer = inducers of reactive oxygen species in cancer cells. AID 624156. U2OS ROS induction, H2DCF-DA fluorescence. ROS induction (% of piperlongumine), % at 10 µM. 2% of 46,000 active; in the data active = ROS induction above about 79%, passing the limit was not always enough
Hits are given with their value; 0 = inactive; - = no result shown. A selection: hits, their analogues and other compounds. The true share with any hit is near 2.1%.

SMILES | YB-1 expression | ROS inducer
O=C(COc1ccc([N+](=O)[O-])cc1)Nc1ccc(-c2nc3ccccc3s2)c(Cl)c1 | - | 0
C=CCNC(=O)[C@H]1[C@@H]2C(=O)O[C@@H](c3ccccc3)[C@@H](c3ccccc3)N2[C@@H](c2ccccc2OCCO)[C@]12C(=O)N(C(=O)OCCOC)c1ccc(C#CC3=CCCCC3)cc12 | 0 | 177
C=C1C(=O)OC2C3=C(C)C(=O)CC3C(C)CC(O)C12 (stereo unspecified) | 0 | 0
Cn1c(SCCCN2C(=O)c3cccc4cccc(c34)C2=O)nnc1-c1cccs1 | - | 0
O=C(NCCC1=CCCCC1)c1ccc2c(c1)sc1nc(-c3ccccc3)cn12 | - | 0
C[C@@H]1O[C@@H](O[C@H]2[C@H](O[C@H]3CC[C@@]4(C)C(CC[C@]5(C)C4C=C[C@]46OC[C@@]7(CCC(C)(C)C[C@H]74)[C@@H](O)C[C@]65C)[C@]3(C)CO)O[C@H](CO)[C@@H](O)[C@@H]2O[C@@H]2O[C@H](CO)[C@@H](O[C@@H]3O[C@@H](C)[C@H](O)[C@@H](O)[C@H]3O)[C@H](O)[C@H]2O)[C@H](O)[C@H](O)[C@H]1O (stereo partly specified) | 3.4 | 0
C=CCn1c(-c2cccs2)nc(-c2ccccc2)c1-c1ccccc1 | 0 | 0
C=C(C)Cn1c(SCC(=O)NN)nc2ccccc2c1=O | - | 0
C[C@H]1CN([C@@H](C)CO)C(=O)c2cccc(NC(=O)Nc3ccc(F)cc3)c2O[C@@H]1CN(C)Cc1ccc2c(c1)OCO2 | 0 | 0
C[C@@H]1CN([C@@H](C)CO)C(=O)c2cccc(NC(=O)C3CC3)c2O[C@@H]1CN(C)C(=O)Nc1ccc2c(c1)OCO2 | 3.7 | 0
COc1ccc(NC(=O)Nc2ccc3c(c2)CC(=O)N([C@@H](C)CO)C[C@H](C)[C@H](CN(C)Cc2ccc(C(=O)O)cc2)O3)cc1 | 0 | 133
C=CCNC(=O)[C@@H]1[C@H]2C(=O)O[C@H](c3ccccc3)[C@H](c3ccccc3)N2[C@H](c2ccccc2OCCO)[C@@]12C(=O)N(C(=O)OCCOC)c1ccc(C#CCC(C(=O)OC)C(=O)OC)cc12 | 0 | 110
COc1ccc(CN(C)C[C@@H]2Oc3ccc(NC(=O)C4CC4)cc3CC(=O)N([C@H](C)CO)C[C@@H]2C)cc1 | 0 | 104
C[C@@H]1CN([C@H](C)CO)C(=O)c2cccc(NC(=O)Nc3ccc(C(F)(F)F)cc3)c2O[C@@H]1CN(C)C(=O)Nc1ccc2c(c1)OCO2 | 0 | 94.0
OC1(C(F)(F)F)CC(/C=C/c2ccccc2)=NO1 (stereo unspecified) | - | 0
Cc1cc(C(=O)Nc2cccc3c2O[C@@H](CN(C)Cc2ccc(Oc4ccccc4)cc2)[C@H](C)CN([C@H](C)CO)C3=O)n(C)n1 | 0 | 105.7
COc1ccc(NC(=O)Nc2cccc3c2O[C@H](CN(C)C(=O)Nc2c(C)noc2C)[C@H](C)CN([C@@H](C)CO)C3=O)cc1 | 0 | 0
CNC(=O)C(C)n1c2ccccc2c2cn[nH]c(=O)c21 (stereo unspecified) | - | 0
Cc1noc(C)c1NC(=O)N(C)C[C@@H]1Oc2ccc(NS(=O)(=O)c3cccs3)cc2CC(=O)N([C@@H](C)CO)C[C@@H]1C | 15 | 0
COc1ccc(NC(=O)Nc2ccc3c(c2)C(=O)N([C@H](C)CO)C[C@H](C)[C@@H](CN(C)C(=O)Nc2ccc4c(c2)OCO4)OCCCC[C@@H](C)O3)cc1 | 0 | 0
O=C1c2oc3ccccc3c(=O)c2C(c2ccccc2)N1c1nccs1 (stereo unspecified) | - | 0
O=C(CSC(=S)N1CCOCC1)c1c[nH]c2ccccc12 | - | 0
Cc1ccc(S[C@]2(C(=O)NCCCN(C)C)CC(=O)N(C3CCCCC3)[C@@H]2c2ccc(CO)cc2I)cc1 | 0 | 0
CC1CCC(C(C)C)C(NC(=O)c2cccc3ccccc23)C1 (stereo unspecified) | 0 | 0
CCn1cc(C(=O)O)c(=O)c2cc(S(=O)(=O)N(C)C3CCCCC3)ccc21 | - | 0
SMILES | YB-1 expression | ROS inducer
CCn1c(SCc2nc3ccccc3c(=O)[nH]2)nc2ccccc2c1=O | - | 94.2
S=c1[nH]n(-c2ccc(Cl)cc2)c(=S)s1 | 5 | 0
C[C@@H]1CCCCO[C@@H](CN(C)C(=O)Nc2ccc3c(c2)OCO3)[C@@H](C)CN([C@H](C)CO)C(=O)c2cc(NC(=O)NC3CCCCC3)ccc2O1 | 0 | 121
Cc1ccc(S(=O)(=O)N(C)C2CCCCC2)cc1-c1nnc2c3ccccc3c(C)nn12 | - | 0
C[C@@H]1CN([C@H](C)CO)C(=O)c2cc(NC(=O)Cc3ccccc3)ccc2O[C@H]1CN(C)Cc1ccc(Oc2ccccc2)cc1 | 0 | 0
Cn1c2ccccc2c2nnc(SCC(=O)Nc3ccc(Cl)cc3)nc21 | - | 0
O=C(c1ccccc1SCc1ccccc1)N1CCCc2ccccc21 | - | 0
C[C@H]1CN([C@@H](C)CO)C(=O)c2cccc(NC(=O)Nc3ccc4c(c3)OCO4)c2O[C@@H]1CN(C)Cc1ccc(C(=O)Nc2ccccc2N)cc1 | 0 | 123.2
C[C@@H]1CN([C@@H](C)CO)C(=O)c2cccc(NC(=O)Nc3ccc4c(c3)OCO4)c2O[C@H]1CN(C)Cc1ccc(C(F)(F)F)cc1 | 0 | 88.3
CCCNC(=O)c1ccc2c(c1)sc1nc(-c3ccccc3)cn12 | - | 0
C[C@@H]1CN([C@@H](C)CO)C(=O)c2cccc(NS(=O)(=O)c3cn(C)cn3)c2O[C@@H]1CN(C)Cc1ccc2c(c1)OCO2 | 0 | 0
COc1ccc(-n2c(SCCCN3C(=O)c4cccc5cccc(c45)C3=O)nnc2-c2ccncc2)cc1 | - | 87.6
COc1ccc(CN(C)C[C@@H]2Oc3ccc(NC(=O)Nc4ccc(OC)cc4)cc3CC(=O)N([C@H](C)CO)C[C@@H]2C)cc1 | 0 | 0
C/C(=C\Cc1c(O)cc2oc(C)cc(=O)c2c1O)CO[C@@H]1O[C@H](CO)[C@@H](O)[C@H](O)[C@H]1O | 0 | 0
CC(C)NC(=O)c1ccc2c(=O)[nH]c3c(C(=O)NC(C)C)sc(=S)n3c2c1 | - | 0
CC(C)CN(CC(C)C)C(=O)NCc1noc2ccccc12 | - | 0
Cc1noc(C)c1NC(=O)N(C)C[C@@H]1Oc2c(NC(=O)Nc3ccc4c(c3)OCO4)cccc2C(=O)N([C@H](C)CO)C[C@@H]1C | 0 | 0
CN1CCN(CCNC(=O)c2cnn(-c3ccccc3)c2-n2cccc2)CC1 | - | 0
CCOC(=O)C1CCCN(CCP(=O)(c2ccccc2)c2ccccc2)C1 (stereo unspecified) | - | 0
Cc1ccc(S(=O)(=O)N(C)C[C@H]2Oc3ccc(NS(=O)(=O)c4cccs4)cc3CC(=O)N([C@@H](C)CO)C[C@H]2C)cc1 | 0 | 0
O=S(=O)(Nc1nc2ccccc2nc1-[n+]1ccccc1)c1ccccc1 | - | 0
O=C(CCCn1c(=O)c2cccn2c2ccccc21)NCCc1ccccc1 | - | 0
COCCOC(=O)N1C(=O)[C@@]2(c3cc(C#CC4=CCCCC4)ccc31)[C@H](C(=O)NC[C@H](O)c1ccccc1)[C@H]1C(=O)O[C@H](c3ccccc3)[C@H](c3ccccc3)N1[C@@H]2c1ccccc1OCCO | 0 | 0
COc1ccc(CN2C(=O)[C@@H]3[C@H]4C(=O)O[C@H](c5ccccc5)[C@@H](C)N(C)C(=O)CC/C=C/[C@H]4O[C@@]34C=CCN(Cc3ccccc3)C(=O)[C@@H]24)cc1 | 0 | 122
C[C@H](CO)N1C[C@H](C)[C@H](CN(C)Cc2ccc(-c3ccccc3)cc2)Oc2ccc(NC(=O)CCC(F)(F)F)cc2C1=O | 0 | 0
SMILES | YB-1 expression | ROS inducer
C[C@@H]1CN([C@@H](C)CO)C(=O)Cc2cc(NS(=O)(=O)c3cccs3)ccc2O[C@@H]1CN(C)C | 0 | 128
Cc1ccc(C)n1-c1ccc(C(=O)OCC(=O)c2ccc(Cl)cc2)cc1 | 0 | 0
CCOc1ccc(C(=O)N2CCCCC2)cc1 | - | 0
C[C@H]1CN([C@@H](C)CO)C(=O)c2cc(NS(C)(=O)=O)ccc2O[C@H]1CN(C)S(=O)(=O)c1ccccc1 | 0 | 0
C[C@@H]1CCCCO[C@@H](CN(C)C(=O)CCCN(C)C)[C@@H](C)CN([C@H](C)CO)C(=O)c2cc(NC(=O)c3ccccc3)ccc2O1 | 9.6 | 0
C=CCNC(=O)[C@@H]1[C@H]2C(=O)O[C@H](c3ccccc3)[C@H](c3ccccc3)N2[C@H](c2ccccc2OCCO)[C@@]12C(=O)N(C(=O)OCCOC)c1ccc(C#CC3=CCCCC3)cc12 | 0 | 0
COc1ccc(CN(C)C[C@H]2Oc3ccc(NC(=O)C4CC4)cc3CC(=O)N([C@@H](C)CO)C[C@@H]2C)cc1 | 0 | 0
COC(=O)c1ccc2c(=O)n(CCC3=CCCCC3)c(SCC(=O)C(C)(C)C)nc2c1 | - | 0
C[C@@H]1CCCCO[C@H](CN(C)C(=O)CCCN(C)C)[C@@H](C)CN([C@H](C)CO)C(=O)c2cc(NC(=O)C3CCCCC3)ccc2O1 | 0 | 105
Cc1ccc(S(=O)(=O)n2nccc2-c2c(C)nc3ccccn23)cc1 | - | 0
Cc1ccc(S(=O)(=O)N(C)C[C@@H]2Oc3ccc(NS(=O)(=O)c4ccccc4)cc3CC(=O)N([C@H](C)CO)C[C@@H]2C)cc1 | 0 | 130
